Source: the supplement of paper PMC10849652
About 8,800 targets were measured; listed, in parts, are those with a hit and a random draw of the rest. About 0.5% of all pairs of compound and target were hits.

Chain of UniProt Q96Q05 (Q96Q05 whole entry, looked up): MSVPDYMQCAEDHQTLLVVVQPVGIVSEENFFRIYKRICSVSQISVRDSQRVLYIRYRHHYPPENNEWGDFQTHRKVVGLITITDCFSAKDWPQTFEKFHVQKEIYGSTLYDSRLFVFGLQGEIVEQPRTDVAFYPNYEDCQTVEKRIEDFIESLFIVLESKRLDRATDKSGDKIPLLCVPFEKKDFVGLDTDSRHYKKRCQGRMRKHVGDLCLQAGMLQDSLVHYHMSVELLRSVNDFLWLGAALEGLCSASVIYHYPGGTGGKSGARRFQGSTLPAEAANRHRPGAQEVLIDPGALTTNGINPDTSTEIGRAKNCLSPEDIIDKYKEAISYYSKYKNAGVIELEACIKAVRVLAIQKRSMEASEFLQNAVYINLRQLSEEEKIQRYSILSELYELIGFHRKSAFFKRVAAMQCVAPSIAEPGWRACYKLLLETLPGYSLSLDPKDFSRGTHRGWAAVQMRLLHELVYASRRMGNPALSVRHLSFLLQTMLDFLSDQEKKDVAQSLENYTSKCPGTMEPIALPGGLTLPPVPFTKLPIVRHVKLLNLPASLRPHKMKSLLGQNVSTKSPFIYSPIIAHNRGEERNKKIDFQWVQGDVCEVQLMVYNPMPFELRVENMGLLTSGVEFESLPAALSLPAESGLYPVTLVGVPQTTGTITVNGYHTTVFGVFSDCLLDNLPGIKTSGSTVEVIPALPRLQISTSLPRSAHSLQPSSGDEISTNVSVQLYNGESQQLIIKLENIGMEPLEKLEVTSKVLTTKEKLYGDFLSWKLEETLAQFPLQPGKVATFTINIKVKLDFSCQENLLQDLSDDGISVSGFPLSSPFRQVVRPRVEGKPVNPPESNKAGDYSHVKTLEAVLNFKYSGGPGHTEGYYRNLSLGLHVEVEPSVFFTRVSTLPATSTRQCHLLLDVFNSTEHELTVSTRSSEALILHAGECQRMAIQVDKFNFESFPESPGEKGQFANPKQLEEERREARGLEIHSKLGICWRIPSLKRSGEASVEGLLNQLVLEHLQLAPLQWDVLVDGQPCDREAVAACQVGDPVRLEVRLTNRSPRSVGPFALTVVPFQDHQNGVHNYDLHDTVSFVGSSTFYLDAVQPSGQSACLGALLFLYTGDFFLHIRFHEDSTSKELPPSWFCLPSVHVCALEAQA
Chain of UniProt Q969Z0 (Q969Z0 whole entry, looked up): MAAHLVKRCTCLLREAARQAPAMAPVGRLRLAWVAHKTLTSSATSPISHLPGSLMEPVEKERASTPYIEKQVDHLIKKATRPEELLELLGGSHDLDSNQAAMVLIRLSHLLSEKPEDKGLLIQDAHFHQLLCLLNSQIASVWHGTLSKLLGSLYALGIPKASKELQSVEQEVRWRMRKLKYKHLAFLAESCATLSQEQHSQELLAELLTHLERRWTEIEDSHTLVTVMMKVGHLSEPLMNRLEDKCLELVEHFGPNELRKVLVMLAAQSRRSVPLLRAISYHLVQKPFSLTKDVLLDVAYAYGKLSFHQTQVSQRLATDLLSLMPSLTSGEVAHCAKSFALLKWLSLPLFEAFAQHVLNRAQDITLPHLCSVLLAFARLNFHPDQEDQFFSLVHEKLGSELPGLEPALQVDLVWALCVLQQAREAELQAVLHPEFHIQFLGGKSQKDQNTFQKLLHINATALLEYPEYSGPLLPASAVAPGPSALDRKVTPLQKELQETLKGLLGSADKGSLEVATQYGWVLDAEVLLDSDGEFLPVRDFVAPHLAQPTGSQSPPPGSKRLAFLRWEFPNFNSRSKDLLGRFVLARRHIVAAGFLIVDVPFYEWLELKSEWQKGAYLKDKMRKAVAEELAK
Chain of UniProt Q7Z3V4 (Q7Z3V4 whole entry, looked up): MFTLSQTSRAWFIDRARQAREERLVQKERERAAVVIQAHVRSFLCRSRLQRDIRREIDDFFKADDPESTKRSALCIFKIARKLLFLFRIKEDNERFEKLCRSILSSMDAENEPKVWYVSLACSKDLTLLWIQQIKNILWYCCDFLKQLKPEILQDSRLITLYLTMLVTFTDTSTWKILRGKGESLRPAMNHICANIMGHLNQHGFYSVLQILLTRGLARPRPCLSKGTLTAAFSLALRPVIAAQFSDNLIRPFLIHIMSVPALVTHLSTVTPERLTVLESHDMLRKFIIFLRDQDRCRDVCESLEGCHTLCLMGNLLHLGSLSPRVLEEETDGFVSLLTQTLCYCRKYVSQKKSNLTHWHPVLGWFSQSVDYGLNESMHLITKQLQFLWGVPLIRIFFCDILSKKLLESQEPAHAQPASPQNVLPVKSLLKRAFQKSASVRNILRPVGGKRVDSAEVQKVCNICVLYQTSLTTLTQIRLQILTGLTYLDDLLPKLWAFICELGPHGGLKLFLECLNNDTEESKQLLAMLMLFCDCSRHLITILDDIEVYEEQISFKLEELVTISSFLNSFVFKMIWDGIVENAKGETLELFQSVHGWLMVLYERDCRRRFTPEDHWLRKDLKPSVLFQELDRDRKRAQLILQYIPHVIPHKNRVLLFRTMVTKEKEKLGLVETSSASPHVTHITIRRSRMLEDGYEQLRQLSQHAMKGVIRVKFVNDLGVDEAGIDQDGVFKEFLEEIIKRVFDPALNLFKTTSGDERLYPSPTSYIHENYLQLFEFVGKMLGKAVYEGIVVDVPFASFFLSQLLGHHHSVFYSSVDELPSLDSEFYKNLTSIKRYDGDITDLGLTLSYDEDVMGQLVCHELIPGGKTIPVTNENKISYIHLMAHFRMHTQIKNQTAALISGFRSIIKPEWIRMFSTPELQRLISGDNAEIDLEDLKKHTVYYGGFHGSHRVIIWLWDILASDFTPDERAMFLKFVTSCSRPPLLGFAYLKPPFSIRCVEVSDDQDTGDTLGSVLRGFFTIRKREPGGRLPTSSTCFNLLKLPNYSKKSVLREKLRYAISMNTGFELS
Chain of UniProt Q9BRZ2 (Q9BRZ2 whole entry, looked up): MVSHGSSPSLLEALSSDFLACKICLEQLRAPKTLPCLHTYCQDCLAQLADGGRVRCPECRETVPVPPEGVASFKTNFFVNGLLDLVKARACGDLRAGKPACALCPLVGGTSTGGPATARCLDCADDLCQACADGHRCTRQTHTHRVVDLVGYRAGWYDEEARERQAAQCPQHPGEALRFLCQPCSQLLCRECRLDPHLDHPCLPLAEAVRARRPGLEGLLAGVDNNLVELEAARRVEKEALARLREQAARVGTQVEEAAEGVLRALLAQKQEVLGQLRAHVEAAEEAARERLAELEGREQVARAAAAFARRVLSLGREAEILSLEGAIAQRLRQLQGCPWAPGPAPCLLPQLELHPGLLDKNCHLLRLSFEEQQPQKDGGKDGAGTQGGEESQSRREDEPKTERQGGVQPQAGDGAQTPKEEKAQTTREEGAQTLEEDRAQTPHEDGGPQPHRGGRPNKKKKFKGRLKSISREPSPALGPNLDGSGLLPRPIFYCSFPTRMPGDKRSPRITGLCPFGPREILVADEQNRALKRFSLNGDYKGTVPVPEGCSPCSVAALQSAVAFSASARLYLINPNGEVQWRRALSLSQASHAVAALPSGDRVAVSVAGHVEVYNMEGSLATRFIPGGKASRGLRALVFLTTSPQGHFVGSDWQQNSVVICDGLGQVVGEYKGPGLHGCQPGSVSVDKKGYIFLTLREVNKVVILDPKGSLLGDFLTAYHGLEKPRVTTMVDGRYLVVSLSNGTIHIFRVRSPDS
Chain of UniProt Q8N0Z6 (Q8N0Z6 whole entry, looked up): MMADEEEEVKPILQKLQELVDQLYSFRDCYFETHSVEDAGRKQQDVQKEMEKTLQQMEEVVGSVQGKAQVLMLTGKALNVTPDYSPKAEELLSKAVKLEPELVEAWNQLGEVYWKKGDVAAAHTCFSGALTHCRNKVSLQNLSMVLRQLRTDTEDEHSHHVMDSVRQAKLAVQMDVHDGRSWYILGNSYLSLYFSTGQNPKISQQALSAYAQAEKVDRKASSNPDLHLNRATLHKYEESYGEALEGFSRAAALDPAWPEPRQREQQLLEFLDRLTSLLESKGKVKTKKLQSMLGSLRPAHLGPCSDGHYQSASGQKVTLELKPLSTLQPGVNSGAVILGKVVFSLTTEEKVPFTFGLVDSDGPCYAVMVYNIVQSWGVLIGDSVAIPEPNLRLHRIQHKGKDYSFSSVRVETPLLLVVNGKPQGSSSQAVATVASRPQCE
Chain of UniProt P42167 (P42167 whole entry, looked up): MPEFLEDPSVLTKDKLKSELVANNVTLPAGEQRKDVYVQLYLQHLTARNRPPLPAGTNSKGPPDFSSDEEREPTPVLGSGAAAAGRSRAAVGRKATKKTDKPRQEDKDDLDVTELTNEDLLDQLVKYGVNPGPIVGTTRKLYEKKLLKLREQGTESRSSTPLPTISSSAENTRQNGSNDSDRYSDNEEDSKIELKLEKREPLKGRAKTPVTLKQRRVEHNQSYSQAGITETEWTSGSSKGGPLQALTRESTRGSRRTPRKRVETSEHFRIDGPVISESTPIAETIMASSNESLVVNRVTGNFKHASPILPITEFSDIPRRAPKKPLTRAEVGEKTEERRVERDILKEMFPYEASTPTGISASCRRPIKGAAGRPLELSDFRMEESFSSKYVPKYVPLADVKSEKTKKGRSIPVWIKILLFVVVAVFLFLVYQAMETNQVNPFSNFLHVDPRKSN
Chain of UniProt Q96S44 (Q96S44 whole entry, looked up): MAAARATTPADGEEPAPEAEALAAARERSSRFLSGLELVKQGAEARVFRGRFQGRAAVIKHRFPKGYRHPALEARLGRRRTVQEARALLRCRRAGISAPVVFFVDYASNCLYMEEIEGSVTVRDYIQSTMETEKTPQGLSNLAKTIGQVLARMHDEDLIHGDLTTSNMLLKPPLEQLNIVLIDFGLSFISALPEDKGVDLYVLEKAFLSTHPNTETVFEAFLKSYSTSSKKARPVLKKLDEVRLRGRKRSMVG
Chain of UniProt P51668 (P51668 whole entry, looked up): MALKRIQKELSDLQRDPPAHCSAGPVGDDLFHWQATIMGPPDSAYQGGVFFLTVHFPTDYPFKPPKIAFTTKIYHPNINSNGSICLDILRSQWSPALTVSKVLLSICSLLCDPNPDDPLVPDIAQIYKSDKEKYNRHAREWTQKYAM
Chain of UniProt Q9P0S9 (Q9P0S9 whole entry, looked up): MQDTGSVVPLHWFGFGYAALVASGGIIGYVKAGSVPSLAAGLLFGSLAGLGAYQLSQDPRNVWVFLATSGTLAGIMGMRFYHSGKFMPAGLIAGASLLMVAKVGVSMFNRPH

These targets were tested with C1=CC2=NC=CN=C2C=C1/C=C/3\C(=O)NC(=O)S3 (assay: log2 fold change, soluble protein after heating vs DMSO (PISA); higher = thermal stabilisation; K562 lysate, 10 uM; active = over 0.2 and 3.5 SD of the protein, either way, in both replicates (recomputed)).
Outline: (§1)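 Pellets of K562 cells were dounce-homogenised in PBS pH 7.4 with 1 mM MgCl2, and the crude extract was held at 1 mg/mL protein for a 30 min treatment with 10 μM compound. Aliquots were heated for 3 min over 48°C-58°C and pooled before NP-40 was added to 0.5% at 4°C. The supernatant from 21,000xg for 90 min was quantified by TMTpro 16plex LC-MS/MS with channel sums equalised. Values are reported from duplicates as log-two fold change in thermal stability relative to solvent controls.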
TOR3A (UniProt Q9H497) was tested, and the log2 fold change was -0.01 (inactive). In the case of TRAF2 isoform 2 (UniProt Q12933), the log2 fold change is reported as -0.016 (inactive). With TBRG4 (UniProt Q969Z0) the log2 fold change was 0.013 (inactive). With TBL3 (UniProt Q12788) the log2 fold change was 0.012 (inactive). With UBE3B (UniProt Q7Z3V4) the log2 fold change was 0.142 (inactive). TRA2A (UniProt Q13595) was tested, and the log2 fold change was -0.137 (inactive). For TJP1 isoform 2 (UniProt Q07157), the log2 fold change was -0.082 (inactive). TPM4 isoform 2 (UniProt P67936) was tested, and the log2 fold change was 0.002 (inactive). TUBGCP3 (UniProt Q96CW5) was tested, and the log2 fold change was 0.02 (inactive). With TGOLN2 isoform 7 (UniProt O43493) the log2 fold change was -0.036 (inactive). For TSPAN13 (UniProt O95857), the log2 fold change was -0.002 (inactive). In the case of TIMELESS (UniProt Q9UNS1), the log2 fold change is reported as -0.002 (inactive). TRMT2A (UniProt Q8IZ69) was tested, and the log2 fold change was -0.012 (inactive). TTC12 isoform 2 (UniProt Q9H892) was tested, and the log2 fold change was -0.081 (inactive). For TMPO (UniProt P42167), the log2 fold change was 0.014 (inactive). For TBK1 (UniProt Q9UHD2), the log2 fold change was -0.067 (inactive). With TGFBRAP1 (UniProt Q8WUH2) the log2 fold change was -0.018 (inactive). For TMEM14C (UniProt Q9P0S9), the log2 fold change was -0.039 (inactive). For TMEM164 (UniProt Q5U3C3), the log2 fold change was 0.104 (inactive). In the case of TPM3 (UniProt P06753), the log2 fold change is reported as -0.012 (inactive). For TTI2 (UniProt Q6NXR4), the log2 fold change was 0.013 (inactive). For TBC1D23 (UniProt Q9NUY8), the log2 fold change was -0.015 (inactive). TRIM25 (UniProt Q14258) was tested, and the log2 fold change was -0.028 (inactive). In the case of UBE2D1 (UniProt P51668), the log2 fold change is reported as -0.032 (inactive). TPP2 (UniProt Q5VZU9) was tested, and the log2 fold change was 0 (inactive). For TRMT12 (UniProt Q53H54), the log2 fold change was -0.044 (inactive). TCAF2 (UniProt A6NFQ2) was tested, and the log2 fold change was -0.038 (inactive). In the case of TRIM56 (UniProt Q9BRZ2), the log2 fold change is reported as 0.141 (inactive). In the case of TTC27 (UniProt Q6P3X3), the log2 fold change is reported as 0.007 (inactive). With UBR5 (UniProt O95071) the log2 fold change was -0.012 (inactive). In the case of TROAP (UniProt Q12815), the log2 fold change is reported as -0.054 (inactive). TUBGCP2 isoform 4 (UniProt Q9BSJ2) was tested, and the log2 fold change was 0.014 (inactive). For TTC5 (UniProt Q8N0Z6), the log2 fold change was 0.041 (inactive). In the case of TRIM33 (UniProt H0Y612), the log2 fold change is reported as -0.071 (inactive). With TP53RK (UniProt Q96S44) the log2 fold change was -0.37 (active). For TFCP2 (UniProt Q12800), the log2 fold change was -0.042 (inactive). TIAL1 isoform 2 (UniProt Q01085) was tested, and the log2 fold change was -0.019 (inactive). In the case of TRIM65 (UniProt Q6PJ69), the log2 fold change is reported as -0.005 (inactive). In the case of TTF2 (UniProt Q9UNY4), the log2 fold change is reported as -0.026 (inactive). In the case of TRAPPC9 isoform 2 (UniProt Q96Q05), the log2 fold change is reported as -0.04 (inactive).

These targets were tested with C1=CC=C(C=C1)C2=NC(=C(N2)C3=CC=NC=C3)C4=CC(=C(C=C4)Cl)O in the same assay as above.
Outline: as §1
With TOR3A (UniProt Q9H497) the log2 fold change was -0.012 (inactive). For TRAF2 isoform 2 (UniProt Q12933), the log2 fold change was -0.01 (inactive). For TBRG4 (UniProt Q969Z0), the log2 fold change was -0.044 (inactive). For TBL3 (UniProt Q12788), the log2 fold change was 0.017 (inactive). With UBE3B (UniProt Q7Z3V4) the log2 fold change was 0.011 (inactive). With TRA2A (UniProt Q13595) the log2 fold change was 0.038 (inactive). TJP1 isoform 2 (UniProt Q07157) was tested, and the log2 fold change was -0.018 (inactive). TPM4 isoform 2 (UniProt P67936) was tested, and the log2 fold change was 0.024 (inactive). In the case of TUBGCP3 (UniProt Q96CW5), the log2 fold change is reported as -0.039 (inactive). TGOLN2 isoform 7 (UniProt O43493) was tested, and the log2 fold change was -0.021 (inactive). In the case of TSPAN13 (UniProt O95857), the log2 fold change is reported as 0.008 (inactive). In the case of TIMELESS (UniProt Q9UNS1), the log2 fold change is reported as -0.001 (inactive). For TRMT2A (UniProt Q8IZ69), the log2 fold change was -0.012 (inactive). TTC12 isoform 2 (UniProt Q9H892) was tested, and the log2 fold change was -0.037 (inactive). In the case of TMPO (UniProt P42167), the log2 fold change is reported as -0.029 (inactive). TBK1 (UniProt Q9UHD2) was tested, and the log2 fold change was 0.023 (inactive). For TGFBRAP1 (UniProt Q8WUH2), the log2 fold change was -0.02 (inactive). TMEM14C (UniProt Q9P0S9) was tested, and the log2 fold change was 0.022 (inactive). For TMEM164 (UniProt Q5U3C3), the log2 fold change was -0.056 (inactive). In the case of TPM3 (UniProt P06753), the log2 fold change is reported as 0.014 (inactive). TTI2 (UniProt Q6NXR4) was tested, and the log2 fold change was 0.012 (inactive). With TBC1D23 (UniProt Q9NUY8) the log2 fold change was 0.011 (inactive). With TRIM25 (UniProt Q14258) the log2 fold change was 0.032 (inactive). With UBE2D1 (UniProt P51668) the log2 fold change was 0.008 (inactive). With TPP2 (UniProt Q5VZU9) the log2 fold change was 0.131 (inactive). With TRMT12 (UniProt Q53H54) the log2 fold change was 0.106 (inactive). For TCAF2 (UniProt A6NFQ2), the log2 fold change was -0.027 (inactive). With TRIM56 (UniProt Q9BRZ2) the log2 fold change was -0.013 (inactive). With TTC27 (UniProt Q6P3X3) the log2 fold change was -0.014 (inactive). For UBR5 (UniProt O95071), the log2 fold change was -0.013 (inactive). TROAP (UniProt Q12815) was tested, and the log2 fold change was 0.017 (inactive). In the case of TUBGCP2 isoform 4 (UniProt Q9BSJ2), the log2 fold change is reported as -0.005 (inactive). For TTC5 (UniProt Q8N0Z6), the log2 fold change was 0.022 (inactive). TRIM33 (UniProt H0Y612) was tested, and the log2 fold change was -0.01 (inactive). For TP53RK (UniProt Q96S44), the log2 fold change was -0.03 (inactive). For TFCP2 (UniProt Q12800), the log2 fold change was -0.007 (inactive). With TIAL1 isoform 2 (UniProt Q01085) the log2 fold change was -0.035 (inactive). With TRIM65 (UniProt Q6PJ69) the log2 fold change was -0.044 (inactive). For TTF2 (UniProt Q9UNY4), the log2 fold change was 0.042 (inactive). TRAPPC9 isoform 2 (UniProt Q96Q05) was tested, and the log2 fold change was -0.012 (inactive).
